Experimental findings from PubChem BioAssay (NCATS) are described below.

Structures are written as SMILES. A number with no mark means an inactive call. Results filed as inconclusive are left out. Activity calls are given as the source filed them. Unless noted, calls come from the whole dose curve; as a rule, active = well fitted curve in either direction with a large enough effect (not every such curve was filed as active); inconclusive = small, poorly fitted or top-dose-only effect, or another doubt; inactive = flat fitted curve, though single readings scatter.

Test [1] has as its target Lysosomal acid glucosylceramidase (Homo sapiens) (UniProt P04062). Nature of the test: Glucocerebrosidase-p2 (AID 348; in the data active = potency below about 10 µM; note: potency is the fitted concentration of half-maximal effect). To be noted: purified GBA, blue fluorogenic substrate, 40 min. In a few lines:
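Compounds titrated from 0.6 nM upwards against 0.2 nM enzyme in pH 5.9 citric acid/KH2PO4, taurocholate, tween-20; blue fluorogenic substrate 80 uM, 40 min room temperature, stopped and read Ex 365/Em 440 for AC50.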

Test [2] is described as follows: AP1 Signaling Pathway (AID 357). Note: % is set by controls: 0 for no effect and ±100 for the full control effect. To be noted: ME-180 AP-1-bla reporter, EGF-induced, beta-lactamase ratio, 5 h; at 7.69 µM (top of the series) unless noted. An outline of the steps: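 AP-1-bla ME-180 cells with beta-lactamase reporter under AP-1 response element, stimulated with EC50 EGF; compounds titrated, 5 hours at 37 degrees Celsius. CCF4 read at 460/530 nm ratio; positive and negative modulators judged by AC50.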

A short description of test [3]: Stat Signaling Pathway (AID 446).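 Note: ME-180 cervical cancer cells given 40 pM IL-6 alongside compound; SIE-controlled beta-lactamase reporter measured as 460/530 nm FRET emission ratio; % is set by controls: 0 for no effect and ±100 for the full control effect.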 To be noted: ME-180 (cervical carcinoma) SIE beta-lactamase reporter, IL-6 stimulated, 5 h; at 7.69 µM (top of the series) unless noted. In a few lines:
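ME-180 SIE-bla cells; overnight plating; cpd + IL-6 40 pM, 5 h, 37 C; LiveBLAzer 2.5 h RT; 460/530 nm emission ratio. Normalized to 300 pM IL-6 and 125 nM JAK inhibitor controls.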

For test [4], the target named is Glucocorticoid receptor (Homo sapiens) (UniProt P04150). Nature of the test: GR-EFC Redistribution (AID 451; calls by dose curve; note: potency is the fitted concentration of half-maximal effect). The note with it: CHO-K1 GR-EFC translocation, beta-gal luminescence, 2 h. An outline of the steps: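 CHO-K1 cells expressing nuclear EA and GR-ED fragments of b-gal; compounds titrated up to 46 uM final, 2 h at 37 C. GR nuclear translocation read as complemented b-gal luminescence after 1 h RT detection.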
Sequence of Glucocorticoid receptor (Homo sapiens) (P04150 whole entry, looked up, the tested form may be a part): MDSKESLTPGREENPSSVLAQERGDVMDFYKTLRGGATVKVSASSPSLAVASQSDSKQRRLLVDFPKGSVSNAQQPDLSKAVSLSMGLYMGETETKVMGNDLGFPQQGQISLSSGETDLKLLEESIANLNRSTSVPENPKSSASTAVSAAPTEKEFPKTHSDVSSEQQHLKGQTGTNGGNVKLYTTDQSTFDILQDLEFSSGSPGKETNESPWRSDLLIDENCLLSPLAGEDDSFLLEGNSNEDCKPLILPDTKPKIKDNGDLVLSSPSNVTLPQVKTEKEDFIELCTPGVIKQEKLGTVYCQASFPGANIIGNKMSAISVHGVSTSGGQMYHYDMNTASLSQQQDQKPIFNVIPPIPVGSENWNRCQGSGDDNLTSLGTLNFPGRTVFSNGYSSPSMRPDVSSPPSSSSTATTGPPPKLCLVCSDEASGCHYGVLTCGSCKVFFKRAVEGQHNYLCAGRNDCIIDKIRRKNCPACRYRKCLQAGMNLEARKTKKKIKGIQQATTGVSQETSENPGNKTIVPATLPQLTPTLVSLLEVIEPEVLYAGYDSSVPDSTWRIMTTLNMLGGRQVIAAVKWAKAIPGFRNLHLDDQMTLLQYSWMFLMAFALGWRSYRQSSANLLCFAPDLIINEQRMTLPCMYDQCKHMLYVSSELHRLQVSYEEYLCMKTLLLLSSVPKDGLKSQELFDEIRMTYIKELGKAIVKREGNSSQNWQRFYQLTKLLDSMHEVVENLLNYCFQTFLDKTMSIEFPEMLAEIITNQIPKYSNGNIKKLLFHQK

Test [5] addresses Mitogen-activated protein kinase 10 (Mus musculus) (UniProt Q61831). Nature of the test: JNK3 AlphaScreen Assay (AID 530).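 Note: kinase came from lysate of stimulated human HepG2 cells; signal reports phosphorylation of biotinylated GST-cJun 1-79 at Ser73 with 10 µM ATP; % is set by controls: 0 for no effect and ±100 for the full control effect.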 To be noted: JNK3 lysate, c-Jun phosphorylation; series mostly up to 57.1 µM. An outline of the steps: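 qHTS format: compounds tested as titrations against IL-1beta/TNF-alpha-activated HepG2 lysate JNK3 with biotin-GST-cJun substrate and 10 uM ATP at room temperature. Loss of anti-phospho-cJun AlphaScreen signal indicates inhibition.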
(Bead proximity is the source of the signal in Alpha formats.)

The target of test [6] is 3',5'-cyclic-AMP phosphodiesterase 4B (Homo sapiens) (UniProt Q07343). Nature of the test: qHTS Assay for Inhibitors of PDE-IV (AID 607; active = well fitted activation curve with a large enough effect in the main read-out, with a control signal flat, not every such curve was filed as active; note: % of control where 0% means no effect). The note with it: HEK293 ACTOne CNG channel cells, membrane potential fluorescence; series mostly up to 22.9 µM. An outline of the steps: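 ACTOne HEK293 cells carry a modified cAMP-gated CNG channel and express endogenous PDE4; plated 1000 cells/well, compounds up to 22.9 uM final. Membrane-potential dye fluorescence (ex 535/em 590) was read; parental cells received 10 uM forskolin + 100 uM RO 20-1724.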
Sequence of 3',5'-cyclic-AMP phosphodiesterase 4B (Homo sapiens) (Q07343 whole entry, looked up): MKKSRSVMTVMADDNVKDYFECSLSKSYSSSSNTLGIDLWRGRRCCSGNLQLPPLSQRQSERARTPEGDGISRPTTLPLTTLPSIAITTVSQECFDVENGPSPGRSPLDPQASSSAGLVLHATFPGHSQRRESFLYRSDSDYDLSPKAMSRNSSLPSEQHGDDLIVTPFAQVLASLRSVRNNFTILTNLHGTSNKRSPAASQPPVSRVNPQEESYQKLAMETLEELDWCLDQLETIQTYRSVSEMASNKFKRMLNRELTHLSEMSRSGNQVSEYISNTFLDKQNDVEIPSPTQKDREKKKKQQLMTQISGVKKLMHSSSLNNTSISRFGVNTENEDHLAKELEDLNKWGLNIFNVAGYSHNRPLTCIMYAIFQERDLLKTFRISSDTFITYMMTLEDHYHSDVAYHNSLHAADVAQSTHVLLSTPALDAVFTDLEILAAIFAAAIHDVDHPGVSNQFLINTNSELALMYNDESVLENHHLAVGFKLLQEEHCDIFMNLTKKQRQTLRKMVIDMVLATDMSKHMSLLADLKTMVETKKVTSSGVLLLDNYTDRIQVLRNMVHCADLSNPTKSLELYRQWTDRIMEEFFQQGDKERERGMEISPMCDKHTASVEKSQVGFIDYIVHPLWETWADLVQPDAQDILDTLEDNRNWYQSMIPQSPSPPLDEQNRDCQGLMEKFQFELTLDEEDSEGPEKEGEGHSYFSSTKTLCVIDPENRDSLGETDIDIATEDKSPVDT
A general note: Quantitative high-throughput screening tests each substance at several concentrations.

A short description of test [7]: NFAT Signaling Pathway (AID 444).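 Note: carbachol stimulus at about its EC50 of 1 µM final; % is set by controls: 0 for no effect and ±100 for the full control effect.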 To be noted: Jurkat NFAT-bla M1, carbachol, beta-lactamase ratio, 5 h; at 7.69 µM (top of the series) unless noted. An outline of the steps: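 Jurkat cells with NFAT-driven β-lactamase reporter and co-expressed M1 receptor, stimulated with carbachol (final 1 uM, ~EC50), compound titration, 5 h at 37 °C. CCF4 loaded 1 h at RT; 460/530 nm ratio gave %activity and AC50.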

Test [8] has as its target Cytochrome P450 1A2 (Homo sapiens) (UniProt P05177). The experiment in a line: p450-cyp1a2 (AID 410; calls by dose curve; note: potency is the fitted concentration of half-maximal effect). The note with it: recombinant CYP1A2, luciferin-ME demethylation, luminescence; series mostly up to 11.4 µM. In a few lines:
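Inhibition was calculated relative to 57 uM furafylline (full inhibition). The reaction used human CYP1A2 at 20nM with Luciferin-ME at its Km, 100uM, driven by an NADPH-regenerating system for 60 min at room temperature.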

Test [9] deals with Glucocorticoid receptor (Homo sapiens) (UniProt P04150). The experiment in a line: GR-GFP Redistribution (AID 450;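 active = compounds whose dose series gives a full or clear partial fitted curve of increased nuclear translocation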; note: potency is the fitted concentration of half-maximal effect). To be noted: U2OS GR-GFP nuclear translocation, laser cytometry, 2 h.
The target in test [10] is Cytochrome P450 2C9 (Homo sapiens) (UniProt P11712). The experiment in a line: qHTS Assay for Inhibitors and Substrates of Cytochrome P450 2C9 (AID 883; active = well fitted curve in the direction sought with a large enough effect; an effect the other way counts as inactive or inconclusive; note: potency is the fitted concentration of half-maximal effect; nearly all actives have a fitted effect of over 60% in size). The note with it: recombinant CYP2C9, luciferin-H luminescence, 60 min; series mostly up to 57.1 µM. An outline of the steps:
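10nM CYP2C9 + 100uM Luciferin-H (=KM), 25mM KPO4; cpd 10 min 37C; NADPH regen, 60 min 37C; stop/detect with P450 Glo-Buffer 20 min; luminescence. Norm. to 57uM sulphaphenazole as full inhibition.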

Test [11] has as its target Cytochrome P450 2C19 (Homo sapiens) (UniProt P33261). Nature of the test: qHTS Assay for Inhibitors and Substrates of Cytochrome P450 2C19 (AID 899; active = well fitted curve in the direction sought with a large enough effect; an effect the other way counts as inactive or inconclusive; note: potency is the fitted concentration of half-maximal effect; nearly all actives have a fitted effect of over 60% in size). To be noted: recombinant CYP2C19, luciferin-H EGE luminescence; series mostly up to 11.4 µM. An outline of the steps:
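Luminescent read-out of luciferin formed from Luciferin-H EGE (10uM, equal to KM). Enzyme 5nM in 50mM KPO4; compound added, 10 min at 37C, then NADPH regenerating system for 60 min at 37C. Full inhibition defined by 57uM ketoconazole.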

The target in test [12] is Cytochrome P450 3A4 (Homo sapiens) (UniProt P08684). The experiment in a line: qHTS Assay for Activators of Cytochrome P450 3A4 (AID 885; active = well fitted curve in the direction sought with a large enough effect; an effect the other way counts as inactive or inconclusive; note: nearly all actives have a fitted effect of over 65% in size). The note with it: recombinant CYP3A4, Luciferin-PPXE luminescence, 60 min; series mostly up to 57.1 µM. An outline of the steps:
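20nM CYP3A4 + 25uM Luciferin-PPXE (=KM), 200mM KPO4; cpd 10 min RT; NADPH regen, 60 min RT; stop w/ detection buffer, 20 min; luminescence. Normalized to 57 uM ketoconazole.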

Test [13] concerns the target Cytochrome P450 2D6 (Homo sapiens) (UniProt P10635). Nature of the test: qHTS Assay for Inhibitors and Substrates of Cytochrome P450 2D6 (AID 891; active = well fitted curve in the direction sought with a large enough effect; an effect the other way counts as inactive or inconclusive; note: potency is the fitted concentration of half-maximal effect; nearly all actives have a fitted effect of over 60% in size). To be noted: recombinant CYP2D6, luciferin-ME EGE luminescence; series mostly up to 11.4 µM. In a few lines: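 Human CYP2D6 (5 nM) with 30 uM Luciferin-ME EGE (at Km) in 100 mM KPO4, compound preincubated 10 min, then NADPH regeneration system for 60 min at room temperature. Luciferin read by luminescence; normalized to 1.43 uM quinidine.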

Sequence of Lysosomal acid glucosylceramidase (Homo sapiens) (P04062 whole entry, looked up): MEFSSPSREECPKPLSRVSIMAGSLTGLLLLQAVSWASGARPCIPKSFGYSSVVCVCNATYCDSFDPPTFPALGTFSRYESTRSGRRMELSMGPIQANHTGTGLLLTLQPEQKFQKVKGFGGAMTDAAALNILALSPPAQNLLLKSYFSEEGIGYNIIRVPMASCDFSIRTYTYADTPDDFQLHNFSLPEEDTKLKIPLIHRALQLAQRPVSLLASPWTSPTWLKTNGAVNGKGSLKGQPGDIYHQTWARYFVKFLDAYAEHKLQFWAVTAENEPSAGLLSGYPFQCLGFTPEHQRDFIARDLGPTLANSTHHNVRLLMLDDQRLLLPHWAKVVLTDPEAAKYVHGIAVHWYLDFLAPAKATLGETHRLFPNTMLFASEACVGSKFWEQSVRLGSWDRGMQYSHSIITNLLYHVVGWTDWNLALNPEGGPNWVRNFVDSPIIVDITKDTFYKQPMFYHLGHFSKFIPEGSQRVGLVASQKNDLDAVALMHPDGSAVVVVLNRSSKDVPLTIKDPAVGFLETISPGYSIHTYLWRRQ
Sequence of Cytochrome P450 2C9 (Homo sapiens) (P11712 whole entry, looked up): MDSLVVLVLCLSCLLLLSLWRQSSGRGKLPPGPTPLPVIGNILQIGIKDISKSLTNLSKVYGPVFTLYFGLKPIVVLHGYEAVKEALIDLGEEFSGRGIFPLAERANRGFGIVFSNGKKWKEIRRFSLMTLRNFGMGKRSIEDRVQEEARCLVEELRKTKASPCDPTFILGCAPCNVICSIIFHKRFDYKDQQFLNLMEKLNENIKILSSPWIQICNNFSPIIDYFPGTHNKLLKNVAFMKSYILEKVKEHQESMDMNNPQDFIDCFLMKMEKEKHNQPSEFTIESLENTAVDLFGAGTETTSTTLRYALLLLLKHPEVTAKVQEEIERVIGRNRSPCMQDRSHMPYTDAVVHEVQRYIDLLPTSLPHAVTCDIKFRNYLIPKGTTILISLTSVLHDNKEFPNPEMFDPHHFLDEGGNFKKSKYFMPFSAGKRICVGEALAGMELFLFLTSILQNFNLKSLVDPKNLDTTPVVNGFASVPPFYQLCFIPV
Sequence of Cytochrome P450 1A2 (Homo sapiens) (P05177 whole entry, looked up): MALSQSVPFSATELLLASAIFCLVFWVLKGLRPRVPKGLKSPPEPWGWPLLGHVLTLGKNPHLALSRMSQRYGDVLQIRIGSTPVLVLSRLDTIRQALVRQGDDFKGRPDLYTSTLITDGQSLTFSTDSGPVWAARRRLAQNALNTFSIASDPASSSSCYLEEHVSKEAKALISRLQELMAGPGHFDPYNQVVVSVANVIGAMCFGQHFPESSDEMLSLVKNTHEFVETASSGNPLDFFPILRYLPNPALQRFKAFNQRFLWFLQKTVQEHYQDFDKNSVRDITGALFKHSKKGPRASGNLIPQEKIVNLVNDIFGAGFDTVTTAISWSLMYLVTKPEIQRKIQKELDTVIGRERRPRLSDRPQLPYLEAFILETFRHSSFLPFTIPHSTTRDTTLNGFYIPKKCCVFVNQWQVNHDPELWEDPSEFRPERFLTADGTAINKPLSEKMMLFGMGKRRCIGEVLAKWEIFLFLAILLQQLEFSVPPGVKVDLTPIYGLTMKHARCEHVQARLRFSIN
Sequence of Cytochrome P450 2C19 (Homo sapiens) (P33261 whole entry, looked up): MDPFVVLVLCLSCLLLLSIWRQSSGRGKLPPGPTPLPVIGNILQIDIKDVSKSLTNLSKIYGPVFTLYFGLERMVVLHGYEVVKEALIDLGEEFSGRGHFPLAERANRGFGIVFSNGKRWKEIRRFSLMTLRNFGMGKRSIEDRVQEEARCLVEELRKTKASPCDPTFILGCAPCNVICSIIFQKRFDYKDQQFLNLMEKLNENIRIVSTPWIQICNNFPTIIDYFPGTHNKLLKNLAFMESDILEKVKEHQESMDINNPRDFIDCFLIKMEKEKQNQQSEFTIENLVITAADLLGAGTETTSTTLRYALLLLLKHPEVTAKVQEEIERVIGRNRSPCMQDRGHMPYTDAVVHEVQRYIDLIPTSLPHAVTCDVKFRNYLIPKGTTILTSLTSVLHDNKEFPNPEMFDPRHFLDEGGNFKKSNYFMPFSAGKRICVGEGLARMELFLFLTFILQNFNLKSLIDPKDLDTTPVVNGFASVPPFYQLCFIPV
Sequence of Cytochrome P450 3A4 (Homo sapiens) (P08684 whole entry, looked up): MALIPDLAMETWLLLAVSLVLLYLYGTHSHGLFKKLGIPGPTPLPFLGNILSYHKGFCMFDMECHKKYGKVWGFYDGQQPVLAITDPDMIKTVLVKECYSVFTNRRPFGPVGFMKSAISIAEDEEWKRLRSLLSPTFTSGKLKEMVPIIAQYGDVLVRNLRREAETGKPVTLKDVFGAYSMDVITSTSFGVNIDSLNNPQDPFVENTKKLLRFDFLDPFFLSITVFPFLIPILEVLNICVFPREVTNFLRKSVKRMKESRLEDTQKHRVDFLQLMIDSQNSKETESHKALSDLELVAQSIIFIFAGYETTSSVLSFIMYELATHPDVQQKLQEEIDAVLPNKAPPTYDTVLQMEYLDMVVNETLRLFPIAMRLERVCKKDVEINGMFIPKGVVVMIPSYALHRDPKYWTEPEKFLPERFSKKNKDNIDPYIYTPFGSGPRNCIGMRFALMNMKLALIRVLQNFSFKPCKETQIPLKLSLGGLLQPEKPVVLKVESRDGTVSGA
Sequence of Cytochrome P450 2D6 (Homo sapiens) (P10635 whole entry, looked up): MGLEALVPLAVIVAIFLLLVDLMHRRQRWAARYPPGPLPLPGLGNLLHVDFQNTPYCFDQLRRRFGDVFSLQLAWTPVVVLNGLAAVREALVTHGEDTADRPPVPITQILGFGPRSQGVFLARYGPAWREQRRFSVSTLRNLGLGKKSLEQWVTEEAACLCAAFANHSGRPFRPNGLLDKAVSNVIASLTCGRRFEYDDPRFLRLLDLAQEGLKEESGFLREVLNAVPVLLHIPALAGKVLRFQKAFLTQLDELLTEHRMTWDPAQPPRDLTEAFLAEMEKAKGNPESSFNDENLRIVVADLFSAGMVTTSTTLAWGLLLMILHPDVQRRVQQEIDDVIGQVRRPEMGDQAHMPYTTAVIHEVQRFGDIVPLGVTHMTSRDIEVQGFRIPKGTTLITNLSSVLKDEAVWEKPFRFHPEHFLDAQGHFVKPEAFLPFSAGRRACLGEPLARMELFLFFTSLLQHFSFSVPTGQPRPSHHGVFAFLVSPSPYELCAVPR

Take `Oc1c(Cl)c(Cl)c(Cl)c(Cl)c1Cl` (tested in a mixture with another compound): the Potency in test [1] is more than 11.4 µM; in [4] it was more than 9.22 µM. The figures for the activity change, negative = inhibition in test [2] and in test [5] were -9.55% [middle of 4 runs] and 0.344% [at 11.4 µM] [middle of 4 runs], respectively. The activity, negative = inhibition in [3] was -12.9% [middle of 4 runs]. For the same compound, the result in test [6] was inactive.
On to `O=[As](O)(O)c1ccc(Cc2ccc([As](=O)(O)O)cc2)cc1`, for which the Potency is more than 11.4 µM in test [1] and more than 9.22 µM in test [4]. For the same compound, the activity change, negative = inhibition in test [7] is -132% (active); in test [5], -5.31% [at 11.4 µM]. The activity, negative = inhibition in [3] is -5.31%. In addition, the outcome in test [6] was inactive.
As to `O=C(O)c1cc[c]([Hg][S]c2ncnc3nc[nH]c23)cc1`, the Potency is 0.146 µM (active) in test [1]; 0.316 µM (active) in [8]; more than 46 µM in test [9]; more than 9.22 µM in test [4]; 1.26 µM (active) in test [10]; 0.631 µM (active) in test [11]. Also, the activity, negative = inhibition in test [3] was -16.1%. The activity change, negative = inhibition in test [5] is 3.39% [at 11.4 µM]. In test [6], the compound was called inactive.
On to `O=C(O)CN1CCN(CC(=O)O)CC(=O)[O][Hg][O]C(=O)C1`, for which the Potency in [1] is 0.199 µM (active); in test [10], 1.26 µM (active); in test [13], 3.16 µM (active); in test [11] it was 0.794 µM (active). Also, the activity change, negative = inhibition in test [2] is 18.9%. The activity, negative = inhibition in [3] was 1.17%. Besides, the result in test [6] was inactive. Also, the activity change, positive = activation in test [12] was -78.1% [at 11.4 µM].
For the compound `COc1cc2c(cc1O)C[C@@H]1c3c(cc(O)c(OC)c3-2)CCN1C`, the Potency in test [1] was more than 11.4 µM; in test [8] it was 3.98 µM (active); in [9], more than 46 µM; in [4], more than 9.22 µM. The activity change, negative = inhibition in test [7] is -0.493%; in test [5], 4.75% [at 11.4 µM]. Besides, the activity, negative = inhibition in test [3] was 0.101%. In addition, the compound was classed as inactive in test [6].
